Broadly, the inhibition is the drop in the measured response relative to a control, in per cent.

Five compounds from PubChem BioAssay can be followed below.

Activity calls are given as the source filed them.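 Rule for the calls, unless noted: active = mean inhibition above 46.68%, the untreated control wells mean plus 3 SD; inactive = the rest.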

The target in test [1] is Nuclear receptor coactivator 1 (Homo sapiens) (UniProt Q15788). Briefly: NCOA1 GAL4-fusion reporter inhibition – cell-based, luminescence, quadruplicate, confirmation (AID 588820).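 Note: 0% = DMSO wells and 100% = gossypol 36 µM treated wells.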 The note with it: HEK293 GAL4-SRC1 luciferase reporter, at 3.6 µM, stronger effect = higher value. (In a reporter assay the amount or activity of a reporter protein is the signal.)
Nuclear receptor coactivator 1 (Homo sapiens), sequence (Q15788 whole entry, looked up, the tested form may be a part): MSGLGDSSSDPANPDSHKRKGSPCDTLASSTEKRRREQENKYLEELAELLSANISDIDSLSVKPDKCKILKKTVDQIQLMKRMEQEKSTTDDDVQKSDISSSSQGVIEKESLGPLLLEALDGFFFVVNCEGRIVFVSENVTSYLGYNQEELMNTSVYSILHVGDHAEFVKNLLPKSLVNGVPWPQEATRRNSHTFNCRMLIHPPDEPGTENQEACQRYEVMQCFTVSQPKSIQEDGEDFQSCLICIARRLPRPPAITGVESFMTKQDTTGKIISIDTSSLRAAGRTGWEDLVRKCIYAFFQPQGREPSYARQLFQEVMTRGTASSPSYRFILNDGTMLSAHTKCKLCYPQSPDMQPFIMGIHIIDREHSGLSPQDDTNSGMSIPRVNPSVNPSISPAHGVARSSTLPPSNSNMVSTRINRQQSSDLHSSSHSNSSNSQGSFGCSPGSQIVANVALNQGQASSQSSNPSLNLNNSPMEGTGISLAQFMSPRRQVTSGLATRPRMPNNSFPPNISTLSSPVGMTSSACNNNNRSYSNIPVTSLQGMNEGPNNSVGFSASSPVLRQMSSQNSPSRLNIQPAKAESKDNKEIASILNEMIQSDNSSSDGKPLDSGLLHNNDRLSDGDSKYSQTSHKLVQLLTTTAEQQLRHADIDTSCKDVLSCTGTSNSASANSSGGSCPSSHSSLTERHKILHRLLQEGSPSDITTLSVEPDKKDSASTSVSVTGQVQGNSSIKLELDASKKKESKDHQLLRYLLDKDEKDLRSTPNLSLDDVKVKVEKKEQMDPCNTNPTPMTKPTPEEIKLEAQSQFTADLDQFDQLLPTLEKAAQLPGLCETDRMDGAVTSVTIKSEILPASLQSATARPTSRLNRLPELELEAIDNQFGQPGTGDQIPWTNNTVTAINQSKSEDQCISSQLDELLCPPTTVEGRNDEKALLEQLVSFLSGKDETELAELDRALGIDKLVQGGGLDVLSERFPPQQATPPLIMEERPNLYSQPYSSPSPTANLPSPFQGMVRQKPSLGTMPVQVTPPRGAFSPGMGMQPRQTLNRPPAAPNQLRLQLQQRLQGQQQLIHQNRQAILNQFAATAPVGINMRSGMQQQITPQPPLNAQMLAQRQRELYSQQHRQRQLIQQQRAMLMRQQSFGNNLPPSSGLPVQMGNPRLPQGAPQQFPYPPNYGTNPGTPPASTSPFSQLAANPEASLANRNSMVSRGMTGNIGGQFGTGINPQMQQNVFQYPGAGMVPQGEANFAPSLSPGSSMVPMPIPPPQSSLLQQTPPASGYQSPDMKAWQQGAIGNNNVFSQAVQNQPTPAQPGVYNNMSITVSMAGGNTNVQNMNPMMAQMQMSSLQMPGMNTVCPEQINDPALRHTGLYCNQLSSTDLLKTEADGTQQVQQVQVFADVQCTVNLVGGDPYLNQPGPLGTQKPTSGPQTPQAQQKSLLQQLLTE
Test [2] is described as follows: repression of VP16-driven luciferase reporter – cell-based, luminescence, high throughput, counter-screen for SRC1 inhibitor project (AID 588824; in the data active = inhibition above about 25%). The note with it: cell-based VP16 transactivation luciferase luminescence; at 3.6 µM; stronger effect = higher value.

Regarding `CC1(C)CC(NCc2ccccc2)CCO1` (stereo not given), the inhibition was -24.7% (inactive) in test [1] and -4.92% (inactive) in test [2].

Turning to `Cc1nc2ccccc2c2oc(C(=O)Nc3ccc(C(C)C)cc3)cc12`, the inhibition in test [1] was -6.16% (inactive); in test [2], -1.6% (inactive).

With `COc1ccc(C(=O)Nc2ccnn2C2CCN(C3CCC3)CC2)cc1`, the figures for the inhibition in test [1] and in test [2] were -28.9% (inactive) and -0.43% (inactive), respectively.

In the case of `Cc1ccc(-n2c(C)nn(CC3CC3)c2=O)cc1`, the results for the inhibition in test [1] and in test [2] were 2.58% (inactive) and -3.08% (inactive), respectively.

As for `CCn1cc(C(=O)NCC(OC)OC)c(=O)c2cc(S(=O)(=O)N(C)C3CCCCC3)ccc21`, the inhibition in test [1] is 11.4% (inactive); in test [2] it was 19.8% (inactive).
